Test results reported in PubChem BioAssay (NCATS).
Inconclusive results are not listed. Active and inactive are the calls of the source. Calls come from the whole dose curve.

Columns and labels:
[1] = Primary qHTS for Huh7 cytotoxicity: counterscreen for inhibitors of MERS-S pseudotyped particle cell entry (AID 1479147); details: cell viability read-out; series mostly up to 57.1 µM
[2] = Primary qHTS for inhibitors of MERS-S pseudo-typed particle cell entry (AID 1479149); details: MERS-S pseudotyped particle entry, luciferase; series mostly up to 57.1 µM; note: nearly all actives have a fitted effect of over 60% in size
[3] = Primary qHTS for Vero E6 cytotoxicity: counterscreen for inhibitors of SARS-S pseudo-typed particle cell entry (AID 1479150); details: cell viability; series mostly up to 57.1 µM; note: potency is the fitted concentration of half-maximal effect
[4] = Primary qHTS for inhibitors of SARS-S pseudo-typed particle cell entry (AID 1479145); details: SARS-S pseudotyped particle cell entry, luciferase reporter; series mostly up to 57.1 µM; note: nearly all actives have a fitted effect of over 45% in size
[5] = Confirmatory qHTS for VERO E6 Cytotoxicity Assay: Counterscreen for SARS-CoV-2 CPE Assay (AID 1508605); details: cell viability luminescence; series mostly up to 20 µM; note: nearly all actives have a fitted effect of over 60% in size

Measured: Potency

CCCC(=O)OC(C(Cl)(Cl)Cl)P(=O)(OC)OC (configuration not stated)
inactive: [1] | [2] inactive [at 114 µM] | [3]

CCN(CC)C(=O)N[C@H]1C[C@@H]2c3cccc4[nH]cc(c34)C[C@H]2N(C)C1
inactive: [1] | [2] | [3]

C[C@@H]([C@H](O)c1ccccc1)N(C)C
not listed: [5]
inactive: all other assays above

O=C1OC2(c3cc(Br)c(O)cc3Oc3c2cc(Br)c(O)[c]3[Hg])c2ccccc21 (configuration not stated)
inactive: [2]

Cc1ccccc1-n1c(CF)nc2ccc(N)cc2c1=O
inactive: [1] | [2] | [3]

CCCCC[C@@H](O)C1C(=O)OC(C)[C@H](O)/C=C/C=C/C=C/C=C/C=C(\C)C(O)C(O)C(O)C[C@H](O)C[C@H](O)C[C@H](O)C[C@H](O)C[C@@H]1O (some centres not stated)
not listed: [5]
inactive: all other assays above

CCOC(=O)c1ccccc1C(=O)OCC
not listed: [5]
inactive: all other assays above

O=C(O)C(Cl)(Cl)Cl
not listed: [5]
inactive: all other assays above

C[C@]12CCC(=O)C=C1C=C[C@@H]1[C@@H]2CC[C@@]2(C)[C@H]1CC[C@@]2(O)CCC(=O)O
inactive: [1] | [2] | [3]

CC[C@H]1CN2CC[C@H]1C[C@@H]2[C@@H](O)c1ccnc2ccc(OC)cc12
inactive: [1] | [3] | [5]

C[C@]12CC[C@H](OS(=O)(=O)O)CC1=CC[C@@H]1[C@@H]2CC[C@]2(C)C(=O)CC[C@@H]12
inactive: [1] | [2] | [3]

CC1CCC(C(C)C)C(OC(=O)c2ccccc2N)C1 (configuration not stated)
not listed: [5]
inactive: all other assays above

O=C1C2CC=CCC2C(=O)N1SC(Cl)(Cl)Cl (configuration not stated)
active: [3] 20 µM

FC(F)OC(F)(F)C(F)Cl (configuration not stated)
inactive: [1] | [2] | [3]

Oc1ccc2c3c1O[C@H]1[C@@H](O)CC[C@@]4(O)[C@@H](C2)N(CC2CCC2)CC[C@]314
inactive: [1] | [2] | [3]

O=C(C[C@@H]1NCCC[C@H]1O)Cn1cnc2cc(Br)c(Cl)cc2c1=O
not listed: [5]
inactive: all other assays above

CCC1C(C)=NN=C(c2ccc(OC)c(OC)c2)c2cc(OC)c(OC)cc21 (configuration not stated)
not listed: [5]
inactive: all other assays above

CCCCCCCCCC(=O)O[C@H]1CC[C@H]2[C@@H]3CCC4=CC(=O)CC[C@]4(C)[C@H]3CC[C@]12C
not listed: [5]
inactive: all other assays above

ClC1C(Cl)C(Cl)C(Cl)C(Cl)C1Cl (configuration not stated)
inactive: [1] | [2] | [3]

COC([CH2][Hg])CNC(=O)c1ccccc1OCC(=O)O (configuration not stated)
active: [3] 3.55 µM

O=C(OCCN1CCCCC1)C(O)(c1ccccc1)c1ccccc1
not listed: [5]
inactive: all other assays above

Cn1sc(Cl)cc1=O
not listed: [5]
inactive: all other assays above

NCC(O)c1cccc(O)c1 (configuration not stated)
not listed: [5]
inactive: all other assays above

C[C@@H](CO)NC(=O)[C@@H]1C=C2c3cccc4[nH]cc(c34)C[C@H]2N(C)C1
not listed: [5]
inactive: all other assays above

CCCCCCC(=O)O[C@H]1CC[C@H]2[C@@H]3CC[C@H]4CC(=O)C=C(C)[C@]4(C)[C@H]3CC[C@]12C
inactive: [1] | [2] | [3]

COc1cc2c(cc1OC)[C@@]13CCN4CC5=CCO[C@H]6CC(=O)N2[C@H]1[C@H]6[C@H]5C[C@H]43
not listed: [5]
inactive: all other assays above

CCNCC(O)c1cccc(O)c1 (configuration not stated)
inactive: [1] | [2] | [3]

CC[C@H](C)[C@H]1O[C@]2(C=C[C@@H]1C)C[C@@H]1C[C@@H](C/C=C(\C)[C@@H](O[C@H]3C[C@H](OC)[C@@H](O[C@H]4C[C@H](OC)[C@@H](O)[C@H](C)O4)[C@H](C)O3)[C@@H](C)/C=C/C=C3\CO[C@@H]4[C@H](O)C(C)=C[C@@H](C(=O)O1)[C@]34O)O2
inactive: [4] | [1] | [3]

O=C/C=C/c1ccccc1
not listed: [5]
inactive: all other assays above

c1ccc2sc(SNC3CCCCC3)nc2c1
inactive: [4] | [1] | [2] inactive [at 114 µM] | [3]

C=CC[C@]1(O)CC[C@H]2[C@@H]3CCC4=CCCC[C@@H]4[C@H]3CC[C@@]21C
inactive: [4] inactive [at 114 µM] | [1] inactive [at 114 µM] | [2] | [3]

CC(C)(O)[C@@H]1[C@H]2OC(=O)[C@@H]1[C@]1(O)C[C@H]3O[C@]34C(=O)O[C@H]2[C@]14C
not listed: [5]
inactive: all other assays above
